Many of the other results were omitted from the sample, so hits are more common in it than they were.
Methyltransferases: Primary Screen for Target Class Profiling of Small Molecule Inhibitors of Methyltransferases. purified enzyme, MTase-Glo SAH luminescence; stronger effect = lower value. actives 3.9% (n = 25,000). calls only at 40 µM; call rule not given here
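Each enzyme was reacted with SAM and its substrate, with compounds tested once at 40 uM; SAH formed was read by MTase-Glo luminescence.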
* = called active by the depositor; i = inactive; + = active, no number; ! = repeats disagree. % is scaled to controls: 0 for no effect and ±100 for the full control effect.

SMILES | Methyltransferases
COc1ccccc1CN1C(=O)c2cc3sccc3n2CC1(C)C(=O)NC1CCCCCCC1 (stereo not drawn) | i
Cc1noc2c(Nc3ccc(C(N)=O)cc3)cc(-c3ccsc3)nc12 | i
CC1(C)CC[C@]2(C(=O)O)CC[C@]3(C)C(=CCC4[C@@]5(C)C[C@@H](O)[C@H](O)C(CO)(CO)C5CC[C@]43C)C2[C@@H]1O (stereo partly drawn) | +
CC(=O)c1c(C)cccc1O[C@@H]1O[C@H](CO)[C@@H](O)[C@H](O)[C@H]1O | +
CCOC(=O)c1cc2n(n1)CC(C)(C(=O)NCc1ccccc1)N(c1ccc(C)c(Cl)c1)C2=O (stereo not drawn) | i
OC[C@H]1O[C@@H](OC[C@H]2O[C@@H](OCc3ccccc3)[C@H](O)[C@@H](O)[C@@H]2O)[C@H](O)[C@@H](O)[C@@H]1O | i
COc1ccccc1NC(=O)Cn1nc2n(Cc3ccc(C)cc3)c(=O)c3ccccc3n2c1=O | i
C=C1C(=O)O[C@@H]2/C=C(\C)CC/C=C(\C)CC[C@@H]12 | i
COC(=O)c1cc2n(n1)CC(C)(C(=O)NC1CCCCCC1)N(c1cc(C)cc(C)c1)C2=O (stereo not drawn) | i
CN(C)CC1CCn2c(c(C3=C(c4cn(C)c5ccccc45)C(=O)NC3=O)c3ccccc32)C1 (stereo not drawn) | +!
COc1ccccc1C(=O)Nc1ccc2c(c1)C(=O)N(C)C1=NCCN12 | i
CC(C)NC(=O)c1ccc2c(=O)n(C)c3nn(CC(=O)Nc4cccc(F)c4)c(=O)n3c2c1 | i
C=C1C(=O)O[C@@H]2[C@H]3O[C@]3(C)CCC=C(C)CC[C@@H]12 | i
CC(C)n1nc(CNC(=O)Cc2ccc(F)cc2)c2ccccc21 | i
O=C(Cn1nc2n(Cc3ccc(F)cc3)c(=O)c3ccccc3n2c1=O)Nc1cc(F)ccc1F | i
O=C(O)Cc1c(-c2ccccc2)c2cc(Cl)ccc2[nH]c1=O | i
O=S(=O)(NCCc1ccccc1)c1ccc2[nH]c3c(c2c1)CCCC3 | i
CC1CCCCCCCc2cc(O)cc(O)c2C(=O)O1 (stereo not drawn) | +
CC1(C(=O)Nc2ccccc2)CN(Cc2ccccc2)Cc2ccc(N3CCOCC3)nc21 (stereo not drawn) | i
Cn1c2c(c3ccccc31)C(C(=O)NCc1ccc(F)cc1)N(c1ccc3c(c1)OCO3)C(=O)CS2 (stereo not drawn) | i
Clc1ccc(C(c2ccc(Cl)cc2)n2cc[n+](CC(OCc3ccc(Cl)cc3Cl)c3ccc(Cl)cc3Cl)c2)cc1 (stereo not drawn) | +
CCCCNc1ccc(-c2ccc(CN3CCOCC3)cn2)c(NC2CCC(O)CC2)c1 (stereo not drawn) | i
COc1cc(C(=O)OCC2=CCC3C(C(=O)O)=COC(O[C@@H]4O[C@H](CO)[C@@H](O)[C@H](O)[C@H]4O)C23)ccc1O (stereo partly drawn) | i
CC1(C)O[C@@]2(C)CC[C@@H]1C[C@@H]2OC1OC(CO)C(O)C(O)C1O (stereo partly drawn) | +
COCCCNC(=O)C1(C)Cn2nc(-c3ccccc3)cc2C(=O)N1Cc1cccc(C)c1 (stereo not drawn) | i
SMILES | Methyltransferases
Nc1nc(-n2cc(C(=O)O)c(=O)c3cc(F)c(N4CC(O)C4)c(Cl)c32)c(F)cc1F | +
COc1ccc(Br)cc1[C@@H]1Nc2ccc(Cl)cc2[C@@H]2C=CC[C@@H]21 | i
COc1ccccc1NS(=O)(=O)c1ccc2c(c1)NC(=O)C(C)C(=O)N2 (stereo not drawn) | i
CC[C@H](C)C(=O)O[C@H]1C[C@@H](C)C=C2C=C[C@H](C)[C@H](CC[C@@H]3C[C@@H](O)CC(=O)O3)[C@H]21 | i
COc1cccc(CNC(=O)Cn2nc3ccc(SCc4ccc(Cl)cc4)nn3c2=O)c1 | i
COc1cccc(-c2cc(NCc3ccc4c(c3)OCO4)nc(N)n2)c1 | +
COc1ccc(CNC(=O)CCC2CCCN(C(=O)CCN3CCCCO3)C2)c(OC)c1 (stereo not drawn) | i
N#CC(C#N)=C(N)/C(C#N)=C/c1ccc(O)cc1 | i
O=[N+]([O-])c1cc(S(=O)(=O)Nc2ccc(O)c3ccccc23)ccc1Cl | +
O=C(Cn1nc2n(Cc3ccc(F)cc3)c(=O)c3ccccc3n2c1=O)c1ccc(F)cc1 | i
Cc1ccc(NC(=O)Cn2nc3n(CC(C)C)c(=O)c4ccc(C(=O)NC(C)C)cc4n3c2=O)c(C)c1 | i
CCCC1c2ccc(C)n2CCN1C(=O)Nc1cc(Cl)ccc1C (stereo not drawn) | i
Cc1cc2c(cc3n2CC(C)(C(=O)NC2CCCCC2)N(Cc2cccnc2)C3=O)o1 (stereo not drawn) | i
CCc1ccc(NC(=O)Cn2nc3n(Cc4ccc(C)cc4)c(=O)c4ccccc4n3c2=O)cc1 | i
Cc1nn2c(SCC(=O)Nc3cccc(Cl)c3)nnc2[nH]c1=O | i
O=S(=O)(c1ccccc1)c1nnn2c1nc(NC1CCCCC1)c1cc(Cl)ccc12 | i
COc1ccc(S(=O)(=O)c2nnn3c2nc(Nc2ccccc2C)c2ccccc23)cc1 | i

Compound activity as filed in PubChem.
